Unmarked numbers belong to inactive results. Some of the results follow. Active and inactive are the calls of the source. Rule as the data show it, unless noted: active = inhibition above about 28%; inactive = the rest.
Key:
[1] = molecular target: Nuclear receptor coactivator 1 (Homo sapiens) (UniProt Q15788); experiment: SRC1 coactivator transcriptional activity inhibitors, confirmation, cell-based, luminescence, quadruplicate (AID 588820;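 active = mean inhibition above 46.68%, the untreated control wells mean plus 3 SD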;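 also: 0% = DMSO wells and 100% = gossypol 36 µM treated wells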); conditions: HEK293 GAL4-SRC1 luciferase reporter, at 3.6 µM, active compounds read high
Nuclear receptor coactivator 1 (Homo sapiens), sequence (Q15788 whole entry, looked up, the tested form may be a part): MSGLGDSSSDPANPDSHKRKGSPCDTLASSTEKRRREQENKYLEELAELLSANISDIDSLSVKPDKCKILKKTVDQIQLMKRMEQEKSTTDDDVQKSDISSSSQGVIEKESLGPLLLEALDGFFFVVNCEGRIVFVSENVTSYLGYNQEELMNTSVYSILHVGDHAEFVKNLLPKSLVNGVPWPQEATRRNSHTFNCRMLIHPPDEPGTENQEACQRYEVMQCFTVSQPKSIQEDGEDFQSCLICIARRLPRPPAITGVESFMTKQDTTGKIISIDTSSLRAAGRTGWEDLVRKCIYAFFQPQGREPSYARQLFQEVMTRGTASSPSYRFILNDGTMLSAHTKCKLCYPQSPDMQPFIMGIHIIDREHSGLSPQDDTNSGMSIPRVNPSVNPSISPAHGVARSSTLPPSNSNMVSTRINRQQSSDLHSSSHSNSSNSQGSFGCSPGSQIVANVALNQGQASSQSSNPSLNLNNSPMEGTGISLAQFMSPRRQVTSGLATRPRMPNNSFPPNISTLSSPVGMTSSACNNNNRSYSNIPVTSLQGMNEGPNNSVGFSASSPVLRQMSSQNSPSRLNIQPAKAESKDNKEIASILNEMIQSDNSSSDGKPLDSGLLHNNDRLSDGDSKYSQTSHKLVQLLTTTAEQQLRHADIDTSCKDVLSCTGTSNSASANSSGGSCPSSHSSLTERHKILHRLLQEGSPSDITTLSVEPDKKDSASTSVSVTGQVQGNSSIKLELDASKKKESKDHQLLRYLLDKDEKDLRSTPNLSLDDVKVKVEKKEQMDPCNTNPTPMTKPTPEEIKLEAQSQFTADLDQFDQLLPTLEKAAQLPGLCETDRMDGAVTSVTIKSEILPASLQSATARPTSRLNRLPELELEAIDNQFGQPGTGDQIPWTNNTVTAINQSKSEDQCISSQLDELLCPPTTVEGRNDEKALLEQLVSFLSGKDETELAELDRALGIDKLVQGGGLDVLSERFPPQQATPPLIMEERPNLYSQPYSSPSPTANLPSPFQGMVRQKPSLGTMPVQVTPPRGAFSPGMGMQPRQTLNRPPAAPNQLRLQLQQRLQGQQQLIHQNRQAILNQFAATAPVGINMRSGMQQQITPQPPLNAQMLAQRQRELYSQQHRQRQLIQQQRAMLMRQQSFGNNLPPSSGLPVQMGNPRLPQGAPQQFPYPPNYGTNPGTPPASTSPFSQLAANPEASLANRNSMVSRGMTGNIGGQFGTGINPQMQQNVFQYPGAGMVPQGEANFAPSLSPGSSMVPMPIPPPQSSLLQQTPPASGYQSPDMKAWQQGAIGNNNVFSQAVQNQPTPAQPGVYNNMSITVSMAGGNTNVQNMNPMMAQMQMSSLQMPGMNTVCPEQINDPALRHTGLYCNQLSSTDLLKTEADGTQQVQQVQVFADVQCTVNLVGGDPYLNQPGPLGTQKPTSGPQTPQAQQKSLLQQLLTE

[2] = VP16 transactivation inhibitors, counter-screen for SRC1 inhibitor project, cell-based, luminescence, high throughput (AID 588824; in the data active = inhibition above about 25%); conditions: cell-based VP16 transactivation luciferase luminescence; at 3.6 µM; active compounds read high
[3] = molecular target: Photoreceptor-specific nuclear receptor (Homo sapiens) (UniProt Q9Y5X4); experiment: NR2E3 agonist confirmation in cells, cell-based, luminescence, CHO-S two-hybrid (AID 624378;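 active = average inhibition above a cutoff equal to the mean inhibition of all tested compounds plus one SD, cut at about 70% in these data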;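 also: 0% = DMSO in NR2E3 cells and 100% = DMSO in cells lacking NR2E3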); conditions: CHO-S mammalian two-hybrid NR2E3-NCOR, luciferase luminescence; at 3.98 µM; active compounds read high
Photoreceptor-specific nuclear receptor (Homo sapiens), sequence (Q9Y5X4 whole entry, looked up, the tested form may be a part): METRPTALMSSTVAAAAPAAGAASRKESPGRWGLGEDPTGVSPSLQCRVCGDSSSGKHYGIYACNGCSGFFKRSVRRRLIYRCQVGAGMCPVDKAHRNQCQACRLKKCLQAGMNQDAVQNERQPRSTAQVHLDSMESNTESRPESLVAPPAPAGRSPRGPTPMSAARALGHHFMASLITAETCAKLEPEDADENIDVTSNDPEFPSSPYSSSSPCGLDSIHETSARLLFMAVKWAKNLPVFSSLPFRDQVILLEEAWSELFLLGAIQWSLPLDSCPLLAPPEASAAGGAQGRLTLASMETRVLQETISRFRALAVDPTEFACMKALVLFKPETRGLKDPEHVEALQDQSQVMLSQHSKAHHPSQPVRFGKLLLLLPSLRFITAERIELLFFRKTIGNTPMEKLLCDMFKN

[4] = GAL4-VP16 reporter modulators, confirmation, counter-screen for NR2E3 agonist project, cell-based, luminescence, CHO-S, high throughput (AID 624379;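 active = mean inhibition above a cutoff equal to the average over all tested compounds plus one standard deviation, cut at about 70% in these data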;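 also: luciferase from a UAS reporter driven by GAL4-VP16 transactivation; 0% = DMSO with VP16-transfected cells and 100% = DMSO with cells lacking VP16; higher means less reporter light so more repression of VP16 activity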); conditions: CHO-S GAL4-VP16 luciferase reporter, at 3.98 µM, active compounds read high
[5] = StAR promoter reporter inhibitors, counter-screen for LRH-1 inverse agonist project, cell-based, luminescence, high throughput (AID 651611); conditions: StAR promoter luciferase reporter counterscreen, at 3.6 µM, active compounds read high
[6] = molecular target: Nuclear receptor subfamily 5 group A member 2 (Homo sapiens) (UniProt O00482); experiment: LRH-1 (NR5A2) inverse agonists, retest, confirmation, cell-based, luminescence (AID 651613; in the data active = inhibition above about 42%;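 also: HEK293T cells co-transfected with LRH-1 and StAR promoter luciferase reporter; 0% = vehicle wells and 100% = parental cells lacking receptor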); conditions: cell-based LRH-1 luciferase reporter, inverse agonism; at 3.6 µM; active compounds read high
Nuclear receptor subfamily 5 group A member 2 (Homo sapiens), sequence (O00482 whole entry, looked up): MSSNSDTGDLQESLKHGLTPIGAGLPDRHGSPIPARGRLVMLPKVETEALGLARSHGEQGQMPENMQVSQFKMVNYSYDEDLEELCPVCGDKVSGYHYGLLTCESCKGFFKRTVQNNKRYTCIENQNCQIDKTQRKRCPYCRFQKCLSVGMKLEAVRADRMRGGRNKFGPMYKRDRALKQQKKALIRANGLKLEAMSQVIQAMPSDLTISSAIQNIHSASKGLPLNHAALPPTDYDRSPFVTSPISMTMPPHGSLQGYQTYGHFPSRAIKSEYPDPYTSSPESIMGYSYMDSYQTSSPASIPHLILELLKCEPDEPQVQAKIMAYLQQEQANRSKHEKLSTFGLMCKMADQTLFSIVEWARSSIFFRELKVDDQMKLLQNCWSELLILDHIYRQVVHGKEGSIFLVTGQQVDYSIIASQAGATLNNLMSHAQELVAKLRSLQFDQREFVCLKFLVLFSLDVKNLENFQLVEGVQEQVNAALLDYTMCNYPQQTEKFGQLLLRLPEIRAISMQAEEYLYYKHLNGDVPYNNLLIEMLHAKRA

[7] = molecular target: Steroidogenic factor 1 (Homo sapiens) (UniProt Q13285); experiment: SF1 (NR5A1) inverse agonists, counter-screen for LRH-1 inverse agonist project, cell-based, luminescence, high throughput (AID 651614; in the data active = inhibition above about 44%;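 also: cells cotransfected with StAR promoter reporter and SF1 expression vector; 0% = vehicle on cells with receptor and 100% = vehicle on cells lacking receptor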); conditions: cell-based SF1 luciferase reporter, at 3.6 µM, active compounds read high
Steroidogenic factor 1 (Homo sapiens), sequence (Q13285 whole entry, looked up, the tested form may be a part): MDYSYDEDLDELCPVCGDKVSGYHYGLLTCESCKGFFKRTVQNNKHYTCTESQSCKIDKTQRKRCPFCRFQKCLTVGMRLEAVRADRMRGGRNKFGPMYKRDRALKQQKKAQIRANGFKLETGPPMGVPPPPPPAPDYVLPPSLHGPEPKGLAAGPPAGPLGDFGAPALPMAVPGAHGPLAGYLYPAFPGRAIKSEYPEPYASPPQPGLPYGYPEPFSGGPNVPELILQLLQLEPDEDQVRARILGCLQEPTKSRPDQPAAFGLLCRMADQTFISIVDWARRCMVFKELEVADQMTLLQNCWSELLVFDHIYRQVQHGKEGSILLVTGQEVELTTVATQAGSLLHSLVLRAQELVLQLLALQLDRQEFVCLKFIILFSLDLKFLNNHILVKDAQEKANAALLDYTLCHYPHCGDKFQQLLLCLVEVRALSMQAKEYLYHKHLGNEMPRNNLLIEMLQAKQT

[8] = VP16 transactivation reporter inhibitors, counter-screen for LRH-1 inverse agonist project, cell-based, luminescence, high throughput (AID 651615; in the data active = inhibition above about 33%); conditions: Gal4-VP16 luciferase reporter cells, at 3.6 µM, active compounds read high

COc1ccc(-n2nnnc2C(c2cccs2)N2CCC(n3c(=O)[nH]c4ccccc43)CC2)cc1 (stereo not drawn)
inhibition [1]: -25.6%
inhibition [2]: -13.5%

CC(=NCc1ccc2c(c1)OCO2)c1c(O)[nH]c(=O)[nH]c1=O
inhibition [3]: 2.39%
inhibition [4]: 8.56%

COc1ccc2c(c1)/C(=C/c1cnc[nH]1)C(=O)N2
inhibition [1]: 13.1%
inhibition [2]: 19%
inhibition [5]: 59.4% (active)
inhibition [6]: 85.8% (active)
inhibition [7]: 72.9% (active)
inhibition [8]: 11.2%

CCN(CC)C1=NC(=[N+](CC)CC)c2ccccc21
inhibition [1]: 9.91%
inhibition [2]: 31.1% (active)
inhibition [5]: 33.7% (active)
inhibition [6]: 107% (active)
inhibition [7]: 74.5% (active)
inhibition [8]: 85.6% (active)

O=c1[nH]c2ccccc2n1C1CCN(Cc2ccc(-c3[nH]c4cc5ncnc5cc4nc3-c3ccccc3)cc2)CC1
inhibition [5]: 42.3% (active)
inhibition [6]: 64.2% (active)
inhibition [7]: 44% (active)
inhibition [8]: 25%

O=C1Nc2ccccc2/C1=C/c1cnc[nH]1
inhibition [5]: 14.6%
inhibition [6]: 14.2%
inhibition [7]: 40.8%
inhibition [8]: -10.7%

CN1CCN(c2cc(N3CCCCCC3)c(F)cc2[N+](=O)[O-])CC1
inhibition [1]: -15.1%
inhibition [2]: -7.21%

CCN(CC)C(=O)COc1cc(C)cc2oc(=O)c3c(c12)CCCC3
inhibition [5]: 7.68%
inhibition [6]: 63.6% (active)
inhibition [7]: 59% (active)
inhibition [8]: -18.9%

CC(C)N(C(=O)CCl)c1ccccc1
inhibition [5]: 19.8%
inhibition [6]: 54.8% (active)
inhibition [7]: 51.7% (active)
inhibition [8]: -6.55%

CN1CCN(c2cccc3c2C(=O)c2ccccc2C3=O)CC1
inhibition [1]: 20.1%
inhibition [2]: 14.8%

COc1cc2c(cc1OC)C1C(=O)c3ccc4c(c3OC1CO2)CC(C(C)C)O4 (stereo not drawn)
inhibition [1]: -30.2%
inhibition [2]: 41.4% (active)
inhibition [5]: 40.3% (active)
inhibition [6]: 71.2% (active)
inhibition [7]: 73.1% (active)
inhibition [8]: 65.5% (active)

CC1=CC2OC3CC4OC(=O)C=CC=CC(=O)OCCC(C)C(O)C(=O)OCC2(CC1)C4(C)C31CO1 (stereo not drawn)
inhibition [5]: 96.6% (active)
inhibition [6]: 109% (active)
inhibition [7]: 98.2% (active)
inhibition [8]: 98.1% (active)

Cc1cccc(C)c1-n1nnnc1C(c1cccs1)N1CCC2(CC1)C(=O)NCN2c1ccccc1 (stereo not drawn)
inhibition [1]: 22.3%
inhibition [2]: 4.87%
